Experimental data taken from PubChem BioAssay (NCI).
The panel holds about 83,000 compounds, 20% with a hit somewhere; the sample as a whole holds those more often.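 The endpoint reported here, percent growth, reads 100 for growth as untreated, 0 for no net growth and -100 for all cells dead.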 Values without a mark were called inactive. Calls of active or inactive are those of the source. The calls were made as follows: active = growth percent below 10; inactive = the rest.

Columns and labels:
Test in all cases: NCI-60 one-dose screen, 48 h (100 = growth as untreated, 0 = no growth, -100 = all killed)
HCT-15 colon = settings: 10 µM
HT29 colon = settings: 10 µM
SNB-75 CNS = settings: 10 µM
SNB-19 CNS = settings: 10 µM
U251 CNS = settings: 10 µM
PC-3 prostate = settings: 10 µM
SK-MEL-5 melanoma = settings: 10 µM
UACC-62 melanoma = settings: 10 µM unless noted
LOX IMVI melanoma = settings: 10 µM
SK-MEL-28 melanoma = settings: 10 µM

SMILES | growth (HCT-15 colon) | growth (HT29 colon) | growth (SNB-75 CNS) [%] | growth (SNB-19 CNS) [%] | growth (U251 CNS) [%] | growth (PC-3 prostate) [%] | growth (SK-MEL-5 melanoma) | growth (UACC-62 melanoma) [%] | growth (LOX IMVI melanoma) | growth (SK-MEL-28 melanoma) [%]
O=C1OC(=O)C2C1C1(Cl)C(Cl)=C(Cl)C2(Cl)C2C(=O)OC(=O)C21 (stereo not given) | 103% | 104% | 89.1 | 106 | 101 | 97.9 | 103% | 102 | 98.4% | 107
CC(C)CCOC(=O)c1ccccc1 | 111% | 108% | 95.6 | 105 | 97.5 | 97.9 | 105% | 104 | 101% | 103
COC(=O)/C=C1\Sc2cc(F)ccc2NC1=O | 106% | 97.8% | 86.6 | 95 | 93.2 | 92.2 | 104% | 88.8 | 93.4% | 129
O=C(CCl)N1CCN(C/C=C/c2ccccc2)CC1 | 86.3% | 79.2% | 92.6 | 95.2 | 90.7 | 89 | 86.6% | 76.6 | 2.58% (active) | 94.4
CCOC(=O)Nc1cc2c(c(N)n1)N=C(c1ccccc1)CO2 | 6.55% (active) | 12.2% | 33.5 | 37.3 | 21.8 | 29.9 | 10.2% | 34.9 | 28.5% | 47.6
O=C1C=C(Nc2ccc([N+](=O)[O-])cc2)c2ccccc2C1=O | 31.2% | 99.4% | 42.9 | 52.8 | 28.5 | 23.9 | 11.7% | 17.7 | 9.66% (active) | 50.3
CN(C)CCN(Cc1ccccc1)c1ccccc1 | 105% | 98.3% | 108 | 105 | 106 | 106 | 105% | 97.8 | 93.2% | 113
CCCCOC(=O)c1ccc(C(C)C)cc1 | 101% | 94.9% | 84.3 | 105 | 93.8 | 84.7 | 106% | 103 | 96.7% | 111
N#CCCc1ccc(O)cc1 | 95.1% | 108% | 88.3 | 110 | 96.9 | 102 | 105% | 102 | 107% | 105
Cc1nc2ccccc2c(C(=O)O)c1O | 107% | 103% | 98.3 | 93.1 | 103 | 104 | 102% | 93.2 | 96.4% | 122
O=[N+]([O-])c1ccc(Cl)c(S(=O)(=O)O)c1 | 96.6% | 138% | 85.8 | 106 | 111 | 108 | 104% | 105 | 102% | 111
NC(CSC(c1ccccc1)(c1ccccc1)c1ccccc1)C(=O)O (stereo not given) | 34.3% | 14% | 64.9 | 49.8 | 14.1 | 19.7 | 26.3% | 48 | 38.2% | 57.9
CNS(=O)(=O)c1ccc(Cl)c(Cl)c1 | 99.9% | 106% | 87.8 | 106 | 99.3 | 113 | 96.7% | 86.6 | 102% | 119
CC(C)(N)COS(=O)(=O)O | 103% | 113% | 91.5 | 93 | 103 | 95.9 | 102% | 102 | 113% | 96.3
NC(=O)c1ccc(N=C(N)N=C(N)N)cc1 | 95.7% | 105% | 91.2 | 110 | 101 | 93.1 | 93.6% | 105 | 100% | 111
CCc1nn(Cc2ccccc2)c2nc(C)c(CCc3ccccc3)c(Cl)c12 | 98.5% | 88.6% | 93.2 | 80.2 | 96.9 | 76 | 82.7% | 84.5 | 92.6% | 107
CCOc1ccc(I)cc1 | 103% | 106% | 91.4 | 104 | 103 | 88.4 | 118% | 95.2 | 100% | 107
OC1CCCc2ccccc21 (stereo not given) | 108% | 101% | 88 | 90.8 | 108 | 103 | 111% | 100 | 104% | 120
Cc1ccc(Cl)cc1NC(=O)N(C)CCO | 110% | 133% | 126 | 101 | 102 | 96 | 101% | 109 | 107% | 145
COc1cc([C@@H]2c3cc4c(cc3[C@H](O)[C@H]3COC(=O)[C@H]23)OCO4)cc(OC)c1OC | 10.4% | 4.93% (active) | 30.6 | 34.7 | 16.5 | 23.3 | -25% (active) | 40.5 | 22% | 58.8
O=c1[nH]nc(SC2CCCCC2)c(=O)[nH]1 | 106% | 97.1% | 82.3 | 103 | 103 | 90.6 | 112% | 113 | 92.8% | 94.8
CC1CCC(C(=O)O)N1 (stereo not given) | 110% | 94.1% | 83.3 | 102 | 96 | 99.2 | 102% | 98.1 | 99.2% | 95.4
CC(C)(O)C#CC#CC(C)(C)O | 97.7% | 97.8% | 94 | 112 | 98 | 99.3 | 99% | 111 | 97% | 99.4
CCCOC(=O)C(O)c1ccccc1 (stereo not given) | 97.5% | 103% | 96.7 | 107 | 115 | 101 | 104% | 98.2 | 104% | 116
COc1cc(-c2ccc(NC(=O)NC3CC3)c(OC)c2)ccc1NC(=O)NC1CC1 | 31.2% | 48.6% | 89.4 | 84.7 | 37.4 | 41.6 | 47.6% | 70.7 | 36.8% | 86.7
C=CC[N+](C)(C)C | 98.7% | 104% | 94.3 | 98.7 | 101 | 97.6 | 105% | 102 | 92.2% | 107
S=c1nn[nH]c2ccccc12 | 103% | 112% | 96.4 | 95.9 | 103 | 98.1 | 97.9% | 99.2 | 93.6% | 126
O=c1cc(-c2ccccc2)nc2cc(-c3ccco3)[nH]n12 | 67.8% | 102% | 79.4 | 95.8 | 90.5 | 78.7 | 83.1% | 67.8 | 86.1% | 88.6
Cc1ccc(O)c(C(=O)c2ccccc2)c1 | 104% | 104% | 96.6 | 92.2 | 105 | 101 | 105% | 96.6 | 99.3% | 110
Cc1ccc(/C(C#N)=C/c2ccc3c(c2)OCO3)cc1 | 69.5% | 37.1% | 67.8 | 88.4 | 63.2 | 81.9 | 58.6% | 73.5 | 74.9% | 81.4
